RORg inh: inhibitors of mouse ROR gamma transcriptional activity; Drosophila S2 Gal4-RORgamma UAS-luciferase reporter, 20 h; 310,000 tested, 5.4% active; Potency, µM (highest dose often 53.6 µM), most hits filed as inhibitors; AID 2551; also: nearly all actives have a fitted effect of over 60% in size
Target sequence (P51450 whole entry, looked up, the tested form may be a part): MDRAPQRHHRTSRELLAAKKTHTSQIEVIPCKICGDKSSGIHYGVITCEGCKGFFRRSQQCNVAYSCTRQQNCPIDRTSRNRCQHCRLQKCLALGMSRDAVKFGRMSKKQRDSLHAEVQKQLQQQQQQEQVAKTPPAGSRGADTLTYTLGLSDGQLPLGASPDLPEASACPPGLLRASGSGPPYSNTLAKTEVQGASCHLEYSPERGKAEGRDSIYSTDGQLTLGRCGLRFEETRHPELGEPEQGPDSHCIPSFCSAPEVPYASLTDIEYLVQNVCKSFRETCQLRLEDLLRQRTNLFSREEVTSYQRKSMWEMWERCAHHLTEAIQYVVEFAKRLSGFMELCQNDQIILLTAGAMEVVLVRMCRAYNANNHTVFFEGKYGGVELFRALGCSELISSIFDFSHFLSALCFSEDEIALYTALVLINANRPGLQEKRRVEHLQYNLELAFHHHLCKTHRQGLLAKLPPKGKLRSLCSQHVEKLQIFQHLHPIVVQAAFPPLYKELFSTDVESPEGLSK
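Drosophila S2 cells stably expressing Gal4-DBD/mouse RORγ fusion under metallothionein promoter plus UAS-luciferase; compound 1 h, then 700 uM CuSO4 induction for 20 h at ambient temperature; inhibition read as reduced luminescence.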
TDP1 cell noCPT: qHTS for Inhibitors of human tyrosyl-DNA phosphodiesterase 1 (TDP1): qHTS in cells in absence of CPT; Potency, µM (series often up to 46.2 µM), actives largely listed as inhibitors; AID 686978, 2013; DT40 Tdp1-/- hTDP1 cells, no CPT, ATP luminescence, 48 h; 420,000 tested, 15% active; also: nearly all actives have a fitted effect of over 55% in size
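Stably hTDP1-transfected Tdp1-null chicken DT40 cells were treated with library compounds minus camptothecin and grown for at least 48 hr at 37 °C, after which cellular ATP was quantified by luminescence.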
Gal4-VP16 FLuc: inhibits Gal4-VP16 luciferase reporter, ROR gamma counter-screen. Drosophila S2 Gal4-VP16 UAS-luciferase, luminescence, 20 h. Potency, µM (top dose mostly 53.6 µM), usual class: inhibitors. 310,000 tested, 3.5% active. AID 2546;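 also: Gal4-VP16 expression switched on by copper sulfate through the metallothionein promoter; nearly all actives have a fitted effect of over 50% in size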
TDP1 cell CPT: DT40-hTDP1 cell growth loss with CPT; 420,000 tested, 12% active; Potency, µM (series often up to 46.2 µM), most hits filed as inhibitors; chicken DT40 Tdp1-/-;hTDP1 cells + 20 nM CPT, ATP luminescence, 48 h; also: nearly all actives have a fitted effect of over 55% in size
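Chicken DT40 Tdp1-/- cells stably complemented with human TDP1 were seeded at 400 cells/well in medium containing 20 nM camptothecin, exposed to pin-transferred compounds, and grown at 37 °C for at least 48 hr. Viability was read as ATP luminescence.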
TDP1 block: blocks human tyrosyl-DNA phosphodiesterase 1 | Q9NUW8 | recombinant TDP1, AlphaScreen DNA substrate cleavage | Potency, µM (top dose mostly 130 µM), hits mostly inhibitors | 350,000 tested, 0.28% active | AID 485290; also: nearly all actives have a fitted effect of over 40% in size
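Enzyme-compound mixtures sat 15 min at room temperature, followed by a 5 min reaction with 15 nM final substrate and 10 min with AlphaScreen beads. Recombinant human Tdp1 was used at 1 nM final.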
Each line names hits and unclear results; the compound was inactive in the other large screens. Compounds with a hit are over-represented: about 19% of the library has one in this group of screens. Calls follow the shape of the dose curve; as a rule, active = well fitted curve in the direction sought with a large enough effect; inconclusive = small, poorly fitted or top-dose-only effect, or another doubt; inactive = no such curve, though single readings can be large; an effect the other way counts as inactive or inconclusive.

COc1ccc(-c2nc(-c3ccc(NC(=O)c4ccc(Br)o4)cc3)no2)cc1OC	RORg inh inconclusive, TDP1 cell noCPT 6.5µM, Gal4-VP16 FLuc inconclusive, TDP1 cell CPT 18µM
CC(=O)c1c(C)oc2c1C(=O)c1ccccc1C2=O	RORg inh 4µM, TDP1 cell noCPT 7.3µM, Gal4-VP16 FLuc 16µM, TDP1 cell CPT 8.2µM
CCCCOC(=O)C(C#N)c1nc2ccccc2nc1N1CCOCC1 (stereo not given)	TDP1 cell noCPT inconclusive, TDP1 cell CPT inconclusive
CC(C)CN(C)C(=O)CCc1nnc(Cc2ccc(-c3ccccc3)cc2)o1	TDP1 cell noCPT 12µM, TDP1 cell CPT inconclusive
COc1cc(OC)cc(C(=O)NCCc2csc(-c3ccc(C(F)(F)F)cc3)n2)c1	TDP1 cell noCPT 18µM, TDP1 cell CPT inconclusive (no result: RORg inh, Gal4-VP16 FLuc)
CCC(=O)Oc1ccc(C2NC(=O)c3ccccc3O2)cc1OC (stereo not given)	none (no result: TDP1 block)
Cc1noc(C)c1COc1cccc(C(=O)NCc2ccccc2Cl)c1	TDP1 cell noCPT inconclusive
O=C(NCc1ccccc1)c1nnc(CS(=O)(=O)c2ccccc2)o1	none (no result: TDP1 block)
CC(=O)Nc1ccc(NC(=O)c2c(-c3ccccc3Cl)noc2C)c(C)c1	none
CC(C)N1CCc2c(sc(NC(=O)c3nc4ccccc4s3)c2C(N)=O)C1	TDP1 cell noCPT 21µM, TDP1 cell CPT 13µM
O=C(NCCN1CCOCC1)Nc1ccc(F)cc1	none
O=C(COc1cc2oc(=O)cc(-c3ccccc3)c2cc1Cl)NCc1ccccn1	TDP1 cell noCPT inconclusive, TDP1 cell CPT inconclusive
CCc1ccc(-n2c(Cc3ccccc3)nnc2SCc2nc(-c3cccs3)no2)cc1	TDP1 cell noCPT 16µM, TDP1 cell CPT 23µM (no result: RORg inh, Gal4-VP16 FLuc)
COC(=O)c1c(C)nn(-c2ccccc2)c1-n1cccc1	TDP1 cell noCPT inconclusive, TDP1 cell CPT inconclusive
CC(C)C(=O)N1CCN(c2ccccc2NC(=S)NC(=O)c2ccco2)CC1	TDP1 cell noCPT inconclusive, TDP1 cell CPT 16µM (no result: RORg inh, Gal4-VP16 FLuc, TDP1 block)
S=C(Nc1ccccc1)Nc1ccccc1C#Cc1ccccc1	RORg inh 11µM, Gal4-VP16 FLuc inconclusive (no result: TDP1 cell noCPT, TDP1 cell CPT)
CCOc1ccc(CCNC(=O)CCNS(=O)(=O)c2ccc3c(c2)CCN3C(C)=O)cc1OCC	none
COc1ccc(/C=N/n2c(SC)nnc2-c2ccccc2)c(OC)c1OC	TDP1 cell noCPT 2.1µM, TDP1 cell CPT 3.3µM
CCCCN(CC)Cc1ccc(CNC(=O)Nc2ccc(Cl)cc2)o1	TDP1 cell noCPT 5.8µM, TDP1 cell CPT 3.3µM
CCCCc1ccc(NC(=O)Nc2cccnc2)cc1	TDP1 cell CPT inconclusive
CCOC(=O)C(Cc1c[nH]c2ccccc12)NC(=O)c1ccccc1Br (stereo not given)	RORg inh 8.9µM, TDP1 cell noCPT inconclusive, Gal4-VP16 FLuc inconclusive, TDP1 cell CPT inconclusive
Cc1cc(C)c2nc(N3CCN(C(=O)c4ccco4)CC3)sc2c1	none (no result: RORg inh, Gal4-VP16 FLuc)
Nc1cccc(CCc2nc3cc4ccccc4cc3[nH]2)c1	RORg inh inconclusive, TDP1 cell noCPT 4.1µM, TDP1 cell CPT 3.3µM
Cc1nc(N(C)Cc2ccccc2)c2c(C)c(C)sc2n1	RORg inh 20µM, TDP1 cell noCPT inconclusive, Gal4-VP16 FLuc inconclusive, TDP1 cell CPT inconclusive
COc1cccc(C(=O)Nc2ccc(-c3cn4cccnc4n3)cc2)c1OC	TDP1 cell noCPT inconclusive, TDP1 cell CPT inconclusive (no result: RORg inh, Gal4-VP16 FLuc)
Cc1c(NC(=O)CC(C)C)cccc1-c1nc2cccnc2s1	TDP1 cell noCPT inconclusive, TDP1 cell CPT inconclusive (no result: RORg inh, Gal4-VP16 FLuc)
FC(F)(F)c1cccc(CN2CCC(c3cc(-c4cccs4)n[nH]3)CC2)c1	TDP1 cell noCPT 21µM, TDP1 cell CPT 8.2µM
COc1cccc(CNC(=O)c2ccc3c(c2)N(C)C(=O)C2CCCCN32)c1 (stereo not given)	TDP1 cell noCPT inconclusive, TDP1 cell CPT inconclusive (no result: RORg inh, Gal4-VP16 FLuc)
COc1ccc2c(c1)[C@H]1[C@H](CO2)[C@H](c2ccccc2)[C@]2(C)C(=O)Nc3ccc(Br)cc3C(=O)N12	TDP1 cell noCPT inconclusive, TDP1 cell CPT 16.4µM (no result: RORg inh, Gal4-VP16 FLuc)
COc1ccc(CN(C(=O)Cn2nnc(-c3ccc(C)o3)n2)C(C(=O)NCC2CCCO2)c2ccco2)cc1 (stereo not given)	RORg inh 5µM, TDP1 cell noCPT inconclusive, Gal4-VP16 FLuc 7.1µM
CCOC(=O)c1sc(Nc2nc3c(OC)cccc3s2)nc1C	RORg inh inconclusive, Gal4-VP16 FLuc inconclusive (no result: TDP1 cell noCPT, TDP1 cell CPT)
O=C(NC1CCCC1)C1CC(=O)N(c2ccccc2)C1 (stereo not given)	none (no result: TDP1 block)
CS(=O)(=O)c1ccc(Cl)c(NC(=O)Cc2ccccc2F)c1	TDP1 cell noCPT inconclusive, TDP1 cell CPT inconclusive (no result: TDP1 block)
CCCNC(=O)c1nn2c(C(F)(F)F)cc(-c3ccccc3)nc2c1Cl	TDP1 cell noCPT inconclusive, TDP1 cell CPT inconclusive (no result: TDP1 block)
CCn1c(Cn2nnc(-c3ccccc3)n2)nnc1SCc1ccc(Cl)c(Cl)c1	TDP1 cell noCPT 23µM, TDP1 cell CPT 21µM
Cc1cccc(NC(=O)CCCN2C(=S)NC(C)(C)CC2C)c1C (stereo not given)	RORg inh 11µM
CCc1nc2ccccc2n1Cc1ccccc1OC	RORg inh 7.1µM, TDP1 cell noCPT inconclusive, Gal4-VP16 FLuc inconclusive, TDP1 cell CPT inconclusive
O=C(Nc1cccc(F)c1)c1ccc(-n2cncn2)c2ccoc12	none (no result: RORg inh, Gal4-VP16 FLuc, TDP1 block)
O=C(Nc1nnc(-c2ccc(Cl)cc2)o1)c1nc2ccccc2s1	RORg inh 4.5µM, TDP1 cell noCPT 21µM, Gal4-VP16 FLuc 4.5µM, TDP1 cell CPT inconclusive
O=C(Nc1nc2c(F)cc(F)cc2s1)C1CC1	TDP1 cell noCPT inconclusive (no result: TDP1 block)
C=CCn1c(SCC(=O)NC2CC2)nnc1-c1cccc(OC)c1	none
CSCCC(NC(N)=O)C(=O)N(C)CC(=O)Nc1cc(C)ccc1C (stereo not given)	none
COc1ccc(OCC(=O)Nc2ccc(S(=O)(=O)Nc3nc(C)cc(C)n3)cc2)cc1	none
CC(=O)N1c2ccc(S(=O)(=O)NCC3CCC(C(=O)NC(C)(C)C)CC3)cc2CC1C (stereo not given)	TDP1 cell noCPT inconclusive, TDP1 cell CPT inconclusive (no result: RORg inh, Gal4-VP16 FLuc)
CCOC(=O)c1c(NC(=S)Nc2ccc(OC)cc2)sc2c1CCC2	RORg inh inconclusive
CCCCCc1cc(=O)oc2c(C(CCN3CCN(c4ccccc4)CC3)c3ccc(N(C)C)cc3)c(OC)cc(OC)c12 (stereo not given)	TDP1 cell noCPT inconclusive, TDP1 cell CPT 21µM
COc1cccc(C(C)NC(=S)NCc2ccc(Cl)cc2)c1 (stereo not given)	RORg inh 6.3µM, Gal4-VP16 FLuc inconclusive
CC[C@]12c3[nH]c4ccc(Cl)cc4c3CCN1C(=O)[C@@H](CC(=O)NCC13CC4CC(CC(C4)C1)C3)C[C@@H]2C(=O)N1CCN(C(=O)c2ccco2)CC1	TDP1 cell noCPT 13µM, TDP1 cell CPT inconclusive (no result: RORg inh, Gal4-VP16 FLuc)
O=C(CCN1CCN(CCO)CC1)Nc1cccc(Br)c1	none

Bioassay records as filed in PubChem BioAssay.
